Source: PubChem BioAssay (National Center for Advancing Translational Sciences (NCATS))
An excerpt weighted towards active compounds, which were near 2.9% of everything screened.
SNCA viab count: reduces viability of HEK-293 SNCA reporter cells | HEK-293-SNCA-luc viability, GF-AFC fluorescence, 24 h | Potency, µM (highest dose often 57.1 µM), for inactives: at the highest dose activity change, negative = cytotoxicity, actives largely listed as cytotoxic | 0.12% of 150,000 active | AID 1671193;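 further: potency means the concentration at half of the fitted maximal effect; 0% = DMSO-treated cells and -100% = medium-only wells without cells; nearly all actives have a fitted effect of over 30% in size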
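Cytotoxicity counterscreen: after 24 h compound treatment of genome-edited SNCA-luciferase HEK-293 cells, live-cell protease substrate GF-AFC read by fluorescence after 30 min; activity scaled between DMSO (0%) and medium-only (-100%), curves Hill-fitted.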
IP6K1 inh: IP6K1 kinase inhibition | Q92551 | IP6K1 kinase, ADP-Glo luminescence, 2 h; hits give low values | activity change, % (series mostly up to about 58 µM) | 0.81% of 140,000 active; in the data active means activity change below about -25%; further: on the % scale 0 is the no-effect control and ±100 the full control effect
Target sequence (Q92551 whole entry, looked up): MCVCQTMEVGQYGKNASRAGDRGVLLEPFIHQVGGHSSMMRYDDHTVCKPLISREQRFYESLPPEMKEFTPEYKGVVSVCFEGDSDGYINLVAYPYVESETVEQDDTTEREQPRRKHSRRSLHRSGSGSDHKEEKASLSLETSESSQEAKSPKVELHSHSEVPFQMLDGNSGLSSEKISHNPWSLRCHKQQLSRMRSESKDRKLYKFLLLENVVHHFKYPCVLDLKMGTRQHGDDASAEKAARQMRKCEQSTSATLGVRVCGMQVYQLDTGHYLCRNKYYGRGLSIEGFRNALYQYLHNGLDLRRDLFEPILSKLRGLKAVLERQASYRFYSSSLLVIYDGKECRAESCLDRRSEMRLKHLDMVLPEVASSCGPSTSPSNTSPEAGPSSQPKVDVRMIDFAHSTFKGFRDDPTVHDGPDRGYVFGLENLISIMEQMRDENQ
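ADP-Glo luminescence measures ADP made by human IP6K1 during a 2 h RT reaction with ATP/IP6 (mix at 1.3 mM/130 uM); top library doses 57.5 and 19.1 uM final.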
KDM5B inhibitor: blocks human KDM5B histone demethylase activity; Q9UGL1; KDM5B demethylase, FDH-coupled NADH fluorescence (FDH is formaldehyde dehydrogenase); Potency, µM (titrated, usually from 57.7 µM), hits mostly inhibitors; 2.6% of 220,000 active; further: potency means the concentration at half of the fitted maximal effect; 0% is about no effect; nearly all actives have a fitted effect of over 70% in size
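KDM5BΔAP (200 nM final) in 50 mM HEPES pH 7.5, 0.01% Tween-20 was preincubated 10 min at RT with compound over a concentration range. Substrate mix (H3K4me3 12.5 µM, α-KG 25 µM, Fe²⁺, ascorbate, NAD⁺, FDH) was added, and NADH fluorescence change over 30 min gave dose-response curves.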
SNCA expr inh: inhibitors of alpha-synuclein (SNCA) gene expression; 0.17% of 140,000 active; HEK-293 SNCA-luciferase knock-in, luminescence, 24 h; AID 1671194; Potency, µM (highest dose often 57.2 µM), without a hit: top-dose activity change, negative = inhibition, hits mostly inhibitors;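 further: potency means the concentration at half of the fitted maximal effect; plate controls were DMSO cells for no effect and cell-free wells for full effect; nearly all actives have a fitted effect of over 45% in size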
* hit, by the source's call; i = inactive; ? = inconclusive; nt = no result shown; [ ] = another dose, or the depositor's remark. Unless noted, the call rests on the fitted dose curve; in most records, active means well fitted curve in the direction sought with a large enough effect; inconclusive means small, poorly fitted or top-dose-only effect, or another doubt; inactive means no such curve, though single readings can be large; an effect the other way counts as inactive or inconclusive.

SMILES	SNCA viab count	IP6K1 inh	KDM5B inhibitor	SNCA expr inh
CC(C)(O)/C=C/C(=O)[C@](C)(O)[C@H]1[C@H](O)C[C@@]2(C)[C@@H]3CC=C4[C@@H](C[C@H](O)C(=O)C4(C)C)[C@]3(C)C(=O)C[C@]12C	?	8.2	nt	nt
CCNC(=O)NC[C@H]1C[C@@H]2CCN1C[C@@H]2c1cc(-c2ccc(OC)c(OC)c2)nc(C)n1	3.1%	-10.4	17.8µM*	2.9%
COc1ccc(-c2cc([C@H]3CN4CC[C@H]3C[C@@H]4CN)nc(C)n2)cc1OC	?	5.6	39.8µM*	5.0%[87.6 µM]
CCOC(=O)[C@H]1CN([S+](C)(=O)[O-])[C@]2(C)C(=O)Nc3ccccc3[C@H]12	nt	-7.7	nt	nt
Cc1nc(-c2ccco2)cc([C@H]2CN3CC[C@H]2C[C@@H]3CNC(=O)C2CCCCC2)n1	-8.5%[87.6 µM]	-3.1	31.6µM*	-8.0%[87.6 µM]
COc1cc2c(cc1OCc1ccccc1)N(C(=O)COc1ccccc1)CC21CCN(C)CC1	?	-9.3	i	?
O=C(c1ccccc1)N1C[C@@H]2C[C@H](C1)c1ccc(-c3cncnc3)c(=O)n1C2	-0.2%[87.6 µM]	-6.2	39.8µM*	1.0%[87.6 µM]
C[C@@]1(C(=O)O)CC[C@]2(C)CC[C@]3(C)C4=CC(=O)c5cc(O)c(O)cc5[C@]4(C)CC[C@@]3(C)[C@@H]2C1	2.7%[23.9 µM]	-11.4	nt	nt
COc1ccccc1NC(=O)N1C[C@@H]2C[C@H](C1)c1ccc(-c3ccccc3C)c(=O)n1C2	-14.7%[87.6 µM]	15.5	?	11.1%[87.6 µM]
COc1ccc(-c2cc([C@H]3CN4CC[C@H]3C[C@@H]4CNC(=O)c3cccs3)nc(C)n2)cc1OC	0.0%	10.2	28.2µM*	31.5%
CCOC(=O)[C@H]1CN(C(=O)Cc2ccccc2)[C@]2(C)C(=O)N(CC3CC3)c3ccccc3[C@H]12	nt	-0.9	nt	nt
CN1CCN(C(=O)Cc2c[nH]c3ncc(-c4ccsc4)cc23)CC1	12.3%[87.6 µM]	-11.6	39.8µM*	4.4%[87.6 µM]
COc1ccc(-c2cc([C@H]3CN4CC[C@H]3C[C@@H]4COC(=O)NC3CCCCC3)nc(C)n2)cc1	-0.2%	9.0	i	0.6%
Cc1nc(-c2ccco2)cc([C@H]2CN3CC[C@H]2C[C@@H]3CNC(=O)Nc2ccccc2)n1	-19.0%[87.6 µM]	-8.1	?	?
COc1cc2c(cc1Oc1ccccc1)NC(=O)C21CCN(C(=O)c2cnccn2)CC1	-5.7%[87.6 µM]	-14.5	i	-2.0%[87.6 µM]
Cc1ccccc1-c1ccc2n(c1=O)C[C@H]1C[C@@H]2CN(C(=O)Nc2ccc(Cl)cc2)C1	-7.2%[87.6 µM]	-4.2	31.6µM*	-25.5%[87.6 µM]
Cc1cc(S(=O)(=O)N2[C@H]3CC[C@@H]2c2cnc(-c4ccccc4)nc2C3)ccc1F	12.3%	24.8	i	12.5%
Cc1ccccc1-c1ccc2n(c1=O)C[C@H]1C[C@@H]2CN(C(=O)NC(C)C)C1	2.9%[87.6 µM]	1.3	35.5µM*	-20.2%[87.6 µM]
Cc1nc(-c2ccc(C(F)(F)F)cc2)cc([C@H]2CN3CC[C@H]2C[C@@H]3CNC(=O)CCCC(=O)O)n1	5.1%	2.9	i	-25.2%
Cc1nc(-c2ccc(N(C)C)cc2)cc([C@H]2CN3CC[C@H]2C[C@@H]3CNC(=O)c2ccccc2)n1	?	2.2	25.1µM*	?
CCNC(=O)NC[C@H]1C[C@@H]2CCN1C[C@@H]2c1cc(-c2ccccc2)nc(C)n1	-14.3%[87.6 µM]	24.6	?	-1.6%[87.6 µM]
COc1cc2c(cc1Oc1ccccc1)NC(=O)C21CCN(c2ncc(F)cn2)CC1	-9.5%[87.6 µM]	-21.1	31.6µM*	?
Cc1nc(-c2cccs2)cc([C@H]2CN3CC[C@H]2C[C@@H]3CNC(=O)c2ccc(C(F)(F)F)cc2)n1	-6.9%	5.2	i	-30.8%
CN1CCCCC1Cn1cc(C(=O)c2cc([N+](=O)[O-])ccc2I)c2ccccc21 (configuration not stated)	23.8µM*	16.8	nt	nt
CCCS(=O)(=O)NC[C@H]1C[C@@H]2CCN1C[C@@H]2c1cc(-c2ccc(OC)c(OC)c2)nc(C)n1	-4.9%	8.7	25.1µM*	-9.5%
COc1ccc(-c2cc([C@H]3CN4CC[C@H]3C[C@@H]4CNC(=O)CSCC(=O)O)nc(C)n2)cc1OC	-17.9%	-3.5	31.6µM*	12.8%
COCCn1c(C)cc(C(=O)N2[C@H]3CC[C@@H]2c2cnc(-c4ccc(F)cc4)nc2C3)c1C	?	11.7	i	25.1µM*
OCC1CN(c2ncccn2)CC12CCNCC2 (configuration not stated)	0.1%	12.5	31.6µM*	8.3%
COc1cc2c(cc1Oc1ccccc1)NC(=O)C21CCN(c2nc(C)cc(C)n2)CC1	-19.3%[87.6 µM]	-19.3	?	?
CCOC(=O)[C@@H]1[C@H]2c3ccccc3N(C)C(=O)[C@H]2N(C(=O)c2cccs2)[C@@H]1c1ccccc1	nt	-10.7	nt	nt
